Our source for the growth inhibition values is PubChem BioAssay (NCI).

The panel holds about 79,000 compounds, 15% with a hit somewhere; the sample as a whole holds those more often. A number with no mark means an inactive call. The source made the active and inactive calls. Rule as the data show it: active = growth inhibition above about 70%; inactive = the rest. Where a SMILES comes first, the peptide text is derived from it. The star is where a group is joined. Trt = c1ccc(C(c2ccccc2)(c2ccccc2)*)cc1; OtBu = CC(C)(C)O*

Test [1] in a line: NCI Yeast Anticancer Drug Screen. Data for the rad50 strain (AID 155).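 Also: 0% = growth of vehicle-only cultures of the same strain.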 Conditions: S. cerevisiae rad50 strain growth inhibition, hits give high values. The essentials: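 A DNA repair-deficient yeast mutant serves as the test organism; compound-induced growth inhibition is calculated against vehicle-treated cells.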
Test [2] can be described thus: NCI Yeast Anticancer Drug Screen. Data for the mec2-1 strain (AID 157). As to conditions: S. cerevisiae mec2-1 strain, hits give high values. Put shortly: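 Using mec2-1 yeast: add compound, measure growth, express inhibition versus vehicle-treated cultures.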
Test [3] is described as follows: NCI Yeast Anticancer Drug Screen. Data for the sgs1 mgt1 strain (AID 161).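 Also: 0% = growth of cultures given vehicle only.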 Conditions: S. cerevisiae sgs1 mgt1 strain, hits give high values. The essentials: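 This yeast growth screen uses a strain with defined DNA-repair lesions; compound-treated growth is compared with vehicle-treated growth.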
A short description of test [4]: NCI Yeast Anticancer Drug Screen. Data for the cln2 rad14 strain (AID 165).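 Also: 0% = growth equal to vehicle treated cultures.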 Conditions: S. cerevisiae cln2 rad14 strain, hits give high values. The essentials: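 Yeast strain cln2 rad14, bearing defects in cell cycle control and DNA repair, serves as the test system; values reflect growth inhibition compared with vehicle.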
Test [5] can be described thus: NCI Yeast Anticancer Drug Screen. Data for the bub3 strain (AID 167). As to conditions: S. cerevisiae bub3 mutant strain, hits give high values. The essentials:
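Inhibition values come from growth of compound-treated mutant yeast normalised to vehicle-treated controls.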

Test [6] in a line: NCI Yeast Anticancer Drug Screen. Data for the mlh1 rad18 strain (AID 175). As to conditions: S. cerevisiae mlh1 rad18 strain growth inhibition, hits give high values. Put shortly: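 Steps: expose repair-defective yeast to compound; measure growth; express inhibition against vehicle-treated controls.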
[7] abbreviates: at 5.0 µM (retest, dose inferred, filed as 0.5).
Setting [8] is: at 50.0 µM (retest, dose inferred, filed as 5.0).

On to `FC(F)(F)c1cc(NC(=S)SC2CCCCC2)ccc1Cl`, for which the growth inhibition in test [1] (setting [7]) was 12%; in test [1] (setting [8]), 97% (active); in test [1] (at 50.0 µM) it was 41%; in test [2] (setting [7]), 4%; in test [2] (setting [8]) it was 99% (active); in test [2] (at 50.0 µM), 79.2% (active). The growth inhibition in test [3] (setting [7]) was 4%; in test [3] (setting [8]), 98% (active); in test [3] (at 50.0 µM), 88% (active); in test [4] (setting [7]), -16%; in test [4] (setting [8]), 97% (active); in test [4] (at 50.0 µM), 88.8% (active). The growth inhibition in test [5] (setting [7]) was 12%; in test [5] (setting [8]) it was 98% (active); in test [5] (at 50.0 µM), 85.9% (active); in test [6] (setting [7]), 16%; in test [6] (setting [8]), 97% (active); in test [6] (at 50.0 µM), 90% (active).
In the case of `O=[N+]([O-])c1cc(Cl)cc2c1nc(NCCO)c1ccccc12`, the growth inhibition is 76% (active) in test [1] (setting [7]); 90% (active) in test [1] (setting [8]); 75.1% (active) in test [1] (at 50.0 µM); 26% in test [2] (setting [7]); 67% in test [2] (setting [8]); 45.2% in test [2] (at 50.0 µM). Moreover, the growth inhibition in test [3] (setting [7]) was 63%; in test [3] (setting [8]), 93% (active); in test [3] (at 50.0 µM), 79.7% (active); in test [4] (setting [7]), 46%; in test [4] (setting [8]), 79% (active); in test [4] (at 50.0 µM), 65%. Also, the growth inhibition in test [5] (setting [7]) was 20%; in test [5] (setting [8]), 85% (active); in test [5] (at 50.0 µM), 79.9% (active); in test [6] (setting [7]) it was 86% (active); in test [6] (setting [8]), 93% (active); in test [6] (at 50.0 µM), 89.5% (active).
On to `CN(C)CC1CCCCCC(Br)C1=O` (stereo not given), for which the growth inhibition in test [1] (setting [7]) is 18%; in test [1] (setting [8]) it was 78% (active); in test [1] (at 50.0 µM) it was 63.9%; in test [2] (setting [7]) it was 14%; in test [2] (setting [8]), 80% (active); in test [2] (at 50.0 µM), 70.2% (active). Further, the growth inhibition is 11% in test [3] (setting [7]); 92% (active) in test [3] (setting [8]); 84% (active) in test [3] (at 50.0 µM); 12% in test [4] (setting [7]); 69% in test [4] (setting [8]); 91.5% (active) in test [4] (at 50.0 µM). Besides, the growth inhibition in test [5] (setting [7]) was -7%; in test [5] (setting [8]) it was 21%; in test [5] (at 50.0 µM), 7.05%; in test [6] (setting [7]) it was 55%; in test [6] (setting [8]), 96% (active); in test [6] (at 50.0 µM) it was 91% (active).
In the case of `OC1(c2ccccc2)c2ccccc2Sc2ccccc21`, the growth inhibition in test [1] (setting [7]) is 1%; in test [1] (setting [8]) it was 99% (active); in test [1] (at 50.0 µM) it was 99% (active); in test [2] (setting [7]), 6%; in test [2] (setting [8]) it was 99% (active); in test [2] (at 50.0 µM) it was 99.2% (active). Besides, the growth inhibition in test [3] (setting [7]) was 3%; in test [3] (setting [8]) it was 97% (active); in test [3] (at 50.0 µM), 99.2% (active); in test [4] (setting [7]), 8%; in test [4] (setting [8]), 99% (active); in test [4] (at 50.0 µM), 99% (active). In addition, the growth inhibition in test [5] (setting [7]) is -16%; in test [5] (setting [8]) it was 98% (active); in test [5] (at 50.0 µM), 99.3% (active); in test [6] (setting [7]), 7%; in test [6] (setting [8]) it was 97% (active); in test [6] (at 50.0 µM), 99.1% (active).
As for `CC(C)(C)OC(=O)CNC(=O)C(Cc1ccccc1)NC(=O)C(N)CSC(c1ccccc1)(c1ccccc1)c1ccccc1` (stereo not drawn) (H-Cys(Trt)-Phe-Gly-OtBu; configuration not given here), the growth inhibition in test [1] (setting [7]) is -3%; in test [1] (setting [8]) it was 16%; in test [1] (at 50.0 µM), 59.2%; in test [2] (setting [7]), -5%; in test [2] (setting [8]), 53%; in test [2] (at 50.0 µM), 82.2% (active). For the same compound, the growth inhibition in test [3] (setting [7]) was 0%; in test [3] (setting [8]) it was 41%; in test [3] (at 50.0 µM), 76.5% (active); in test [4] (setting [7]), -5%; in test [4] (setting [8]) it was 48%; in test [4] (at 50.0 µM), 41.3%. Moreover, the growth inhibition was 1% in test [5] (setting [7]); 34% in test [5] (setting [8]); 17.9% in test [5] (at 50.0 µM); -3% in test [6] (setting [7]); 45% in test [6] (setting [8]); 73.3% (active) in test [6] (at 50.0 µM).
`CN(N(P(c1ccccc1)c1ccccc1)P(c1ccccc1)c1ccccc1)P(c1ccccc1)c1ccccc1`: the growth inhibition in test [1] (setting [7]) was -1%; in test [1] (setting [8]) it was 2%; in test [1] (at 50.0 µM), 88.7% (active); in test [2] (setting [7]), -5%; in test [2] (setting [8]), 9%; in test [2] (at 50.0 µM), 81.9% (active). The growth inhibition in test [3] (setting [7]) was -15%; in test [3] (setting [8]), 2%; in test [3] (at 50.0 µM), 88.2% (active); in test [4] (setting [7]), 2%; in test [4] (setting [8]) it was 0%; in test [4] (at 50.0 µM) it was 64.2%. Besides, the growth inhibition was 1% in test [5] (setting [7]); -4% in test [5] (setting [8]); 76.5% (active) in test [5] (at 50.0 µM); -14% in test [6] (setting [7]); -17% in test [6] (setting [8]); 93.2% (active) in test [6] (at 50.0 µM).
On to `CC(=O)c1c2c(cc3c1CC1(C3)Cc3cc4c(c(C(=O)O)c3C1)CCCC4)CCCC2` (stereo not given) (tested in a mixture with another compound), for which the growth inhibition in test [1] (setting [7]) was 90% (active); in test [1] (setting [8]), 99% (active); in test [1] (at 50.0 µM), 77.7% (active); in test [2] (setting [7]), 84% (active); in test [2] (setting [8]) it was 99% (active); in test [2] (at 50.0 µM), 97% (active). In addition, the growth inhibition was 94% (active) in test [3] (setting [7]); 99% (active) in test [3] (setting [8]); 97.8% (active) in test [3] (at 50.0 µM); 94% (active) in test [4] (setting [7]); 99% (active) in test [4] (setting [8]); 97.9% (active) in test [4] (at 50.0 µM). In addition, the growth inhibition in test [5] (setting [7]) was 82% (active); in test [5] (setting [8]), 99% (active); in test [5] (at 50.0 µM), 96% (active); in test [6] (setting [7]), 96% (active); in test [6] (setting [8]) it was 99% (active); in test [6] (at 50.0 µM) it was 98% (active).
Consider `COC1=C(NC(C)=O)C(=O)c2nc(-c3nc(C(=O)O)c(C)c(-c4ccc(OC)c(OC)c4O)c3N)ccc2C1=O`, for which the growth inhibition was 59% in test [1] (setting [7]); 93% (active) in test [1] (setting [8]); 78.4% (active) in test [1] (at 50.0 µM); 28% in test [2] (setting [7]); 79% (active) in test [2] (setting [8]); 69.7% in test [2] (at 50.0 µM). In addition, the growth inhibition in test [3] (setting [7]) is 43%; in test [3] (setting [8]), 92% (active); in test [3] (at 50.0 µM) it was 68.7%; in test [4] (setting [7]), 38%; in test [4] (setting [8]), 90% (active); in test [4] (at 50.0 µM), 57.1%. Besides, the growth inhibition was 15% in test [5] (setting [7]); 70% (active) in test [5] (setting [8]); 55.8% in test [5] (at 50.0 µM); 48% in test [6] (setting [7]); 89% (active) in test [6] (setting [8]); 87% (active) in test [6] (at 50.0 µM).
On to `CC(CC(=O)c1ccc2sc3ccccc3c2c1)C(=O)O` (stereo not given), for which the growth inhibition in test [1] (setting [7]) was 6%; in test [1] (setting [8]), 35%; in test [1] (at 50.0 µM), 58.4%; in test [2] (setting [7]) it was -4%; in test [2] (setting [8]) it was 47%; in test [2] (at 50.0 µM), 33.6%. Further, the growth inhibition is 14% in test [3] (setting [7]); 62% in test [3] (setting [8]); 49.2% in test [3] (at 50.0 µM); -2% in test [4] (setting [7]); 24% in test [4] (setting [8]); 60.4% in test [4] (at 50.0 µM). Besides, the growth inhibition in test [5] (setting [7]) was -2%; in test [5] (setting [8]), 21%; in test [5] (at 50.0 µM), 27.3%; in test [6] (setting [7]), 15%; in test [6] (setting [8]), 59%; in test [6] (at 50.0 µM), 56.8%.
As for `CN(C)C(=S)/N=c1\ss/c(=N\S(=O)(=O)c2ccccc2)n1-c1ccccc1`, the growth inhibition is 0% in test [1] (setting [7]); 0% in test [1] (setting [8]); 37.6% in test [1] (at 50.0 µM); -5% in test [2] (setting [7]); -13% in test [2] (setting [8]); 51.9% in test [2] (at 50.0 µM). The growth inhibition in test [3] (setting [7]) was -2%; in test [3] (setting [8]), 26%; in test [3] (at 50.0 µM), 64.9%; in test [4] (setting [7]), -10%; in test [4] (setting [8]), -21%; in test [4] (at 50.0 µM) it was 9.6%. Also, the growth inhibition in test [5] (setting [7]) was -52%; in test [5] (setting [8]) it was -2%; in test [5] (at 50.0 µM), 29.1%; in test [6] (setting [7]), -1%; in test [6] (setting [8]) it was 15%; in test [6] (at 50.0 µM), 59.7%.
